Measured values published in PubChem BioAssay (Tox21).
Results filed as inconclusive are left out. Entries that show only a call come without a potency. Active and inactive are the calls of the source. Calls come from the whole dose curve. Residues, ends and D or L forms follow the SMILES beside them.

Assay: qHTS assay to identify small molecule antagonists of the estrogen receptor alpha (ER-alpha) signaling pathway using the BG1 cell line (AID 743080);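 note: BG1 cells stimulated with 17beta-estradiol alongside compound; nearly all actives have a fitted effect of over 25% in size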
Conditions: BG1Luc4E2 ERE-luciferase antagonist mode, luminescence; series mostly up to 70.3 µM
Description: National Center for Advancing Translational Sciences [NCATS]
NIH Chemical Genomics Center [NCGC]
U.S. Environmental Protection Agency [EPA]
National Institutes of Environmental Health Sciences [NIEHS]
National Toxicology Program [NTP]
U.S. Food and Drug Administration [FDA]
Estrogen receptor (ER), a nuclear hormone receptor, plays an important role in development, metabolic homeostasis and reproduction. Endocrine disrupting chemicals (EDCs) and their interactions with steroid hormone receptors like ER causes disruption of normal endocrine function. Therefore, it is important to understand the effect of environmental chemicals on the ER signaling pathway. To identify ER antagonists, BG1-Luc-4E2 cell line (provided by Dr. Michael Denison from University of California) has been used to screen the Tox21 10K compound library. BG1Luc4E2 cell line endogenously expresses full-length ER-alpha and is stably transfected with a plasmid containing four estrogen responsive elements (ERE) upstream of a luciferase reporter gene.
Tox21 Assay Protocol Summary:
BG1-Luc-4E2 cells were cultured in phenol red free assay medium containing 10% charcoal stripped FBS for 5 days before the assay was performed. The cells were dispensed at 4,000 cells/4 uL of assay medium per well into white wall/solid-bottom 1536-well plates using a Multidrop Combi (ThermoFisher Scientific, Waltham, MA) dispenser. The assay plates were incubated at a 37C and 5% CO2 for 24 h, and then 23 nL of compounds dissolved in DMSO, positive controls or DMSO only was transferred to the assay plate using a Pintool station (Kalypsys, San Diego, CA), followed by addition of 1 uL of 17beta-estradiol in assay medium using a Flying Reagent Dispenser (Aurora Discovery, San Diego, CA). After the plates were incubated at 37 C and 5% CO2 for 21.5 h, 1 uL of CellTiter-Fluor reagent (Promega, Madison, WI) of measuring cytotoxicity was added using Flying Reagent Dispenser (FRD) to each well. The assay plates were incubated at 37 C and 5% CO2 for additional 30 min and the fluorescence intensity was quantified by a ViewLux plate reader (PerkinElmer, Shelton, CT). For measuring luciferase reporter gene activity, 4 uL of ONE-Glo reagent (Promega) was added to each plate using an FRD and luminescence was quantified by a ViewLux plate reader after 30 min incubation at room temperature.
Potency is the fitted concentration of half-maximal effect.

Row | Compound | Potency
1 | N[C@H](C(=O)O)[C@@H]1CC(Cl)=NO1 | inactive
2 | CC1(C)CCC(NC(=O)[C@@H](N)CCC(=O)O)CC1 | inactive
3 | CN(C/C=C/c1ccccc1)Cc1cccc2ccccc12 | inactive
4 | CC(C)[C@H](NC(=O)[C@H](CC(=O)O)NC(=O)[C@H](CCCCN)NC(=O)[C@@H](N)CCCN=C(N)N)C(=O)N[C@@H](Cc1ccc(O)cc1)C(=O)O (H-RKDVY-OH) | inactive
5 | O=C(O)/C=C/C(=O)Nc1ccc(S(=O)(=O)Nc2nccs2)cc1 | inactive
6 | NCC1CCC(C(=O)O)CC1 (stereo not given) | inactive
7 | NC(=O)CC[C@@H]1NC(=O)[C@H](Cc2ccccc2)NC(=O)[C@H](Cc2ccc(O)cc2)NC(=O)[C@@H](N)CSSC[C@@H](C(=O)N2CCC[C@H]2C(=O)N[C@@H](CCCN=C(N)N)C(=O)NCC(N)=O)NC(=O)[C@H](CC(N)=O)NC1=O | inactive
8 | CCOC(=O)Cc1ccc(-c2ccccc2)cc1 | inactive
9 | C=CC1=C(C(=O)O)N2C(=O)[C@@H](NC(=O)/C(=N\O)c3csc(N)n3)[C@H]2SC1 (stereo in doubt) | inactive
10 | NC[C@H]1O[C@H](O[C@H]2[C@H](O)[C@@H](O[C@H]3O[C@H](CO)[C@@H](O)[C@H](N)[C@H]3O)[C@H](N)C[C@@H]2N)[C@H](N)C[C@@H]1O | inactive
11 | CCCCCCOC(=O)c1cccnc1 | inactive
12 | CC(=O)OCC(=O)[C@@]1(O)CC[C@H]2[C@@H]3CCC4=CC(=O)CC[C@]4(C)C3=CC[C@@]21C | inactive
13 | O=C[C@H](O)[C@@H](O)[C@@H](O)[C@H](O)CO | inactive
14 | O=C1OC(=O)c2cc(-c3ccc4c(c3)C(=O)OC4=O)ccc21 | inactive
15 | CNCCC=C1c2ccccc2CCc2ccccc21 | inactive
16 | CCCCCCCCCCCCCCCCCCOCC(COP(=O)([O-])OCC[N+](C)(C)C)OC (stereo not given) | inactive
17 | O=C(O)[C@@H]1C[C@H](CP(=O)(O)O)CCN1 | inactive
18 | CN(C)CCC(O)(c1ccccc1)c1ccccc1Cl (stereo not given) | inactive
19 | COC1[C@@H](O[C@@H]2O[C@H](C)[C@@H](O[C@H]3C[C@@](C)(O)[C@H](OC(=O)CC(C)C)[C@H](C)O3)[C@H](N(C)C)[C@H]2O)[C@@H](CC=O)C[C@@H](C)[C@@H](O)/C=C/C=C/C[C@@H](C)OC(=O)C[C@H]1OC(C)=O (stereo not given in full) | inactive
20 | CCN(CC)CCOC[C@H]1O[C@@H](O)[C@H](OCCN(CC)CC)[C@@H](O)[C@@H]1O | inactive

Row | Compound | Potency
21 | CCCCCCCCCC[N+](C)(CCCCCCCCCC)CCC[Si](OC)(OC)OC | inactive
22 | Oc1ccc(Cl)c2c1CCC2 | inactive
23 | CC(C)(C)c1ccc2c(S(=O)(=O)O)c(C(C)(C)C)ccc2c1 | inactive
24 | O=C1CCC(c2ccccc2)(C2CCN(Cc3ccccc3)CC2)C(=O)N1 (stereo not given) | inactive
25 | CO[C@H]1C[C@H](O[C@H]2[C@H](C)[C@@H](O[C@@H]3O[C@H](C)C[C@H](N(C)C)[C@H]3O)[C@@H](C)C[C@]3(CO3)C(=O)[C@H](C)[C@@H](O)[C@@H](C)[C@@H](C)OC(=O)[C@@H]2C)O[C@@H](C)[C@@H]1O | inactive
26 | COC(=O)[C@H]1[C@H]2C[C@H]3c4[nH]c5ccccc5c4CCN3C[C@H]2CC[C@@H]1O | inactive
27 | CCCCCCCC[N+](C)(C)CCCCCCCC | 29.8 µM (active)
28 | C=CC[N+]1([C@H]2C[C@H]3[C@@H]4CC[C@H]5C[C@H](O)[C@@H](N6CCOCC6)C[C@]5(C)[C@H]4CC[C@]3(C)[C@H]2OC(C)=O)CCCC1 | inactive
29 | CO/N=C(\C(=O)N[C@@H]1C(=O)N2C(C(=O)O)=C(C[N+]3(C)CCCC3)CS[C@H]12)c1csc(N)n1 | inactive
30 | CC(C)C[C@H](NC(=O)[C@@H](COC(C)(C)C)NC(=O)[C@H](Cc1ccc(O)cc1)NC(=O)[C@H](CO)NC(=O)[C@H](Cc1c[nH]c2ccccc12)NC(=O)[C@H](Cc1cnc[nH]1)NC(=O)[C@@H]1CCC(=O)N1)C(=O)N[C@@H](CCCN=C(N)N)C(=O)N1CCC[C@H]1C(=O)NNC(N)=O | inactive
31 | CN1CCN(CCCN2c3ccccc3Sc3ccc(Cl)cc32)CC1 | inactive
32 | CCN(CC)CCn1c(=O)c(Cc2ccc(OC)cc2)nc2ccccc21 | inactive
33 | C/C(=C\C(=O)OCCCCCCCCC(=O)O)C[C@@H]1OC[C@H](C[C@@H]2O[C@H]2[C@@H](C)[C@H](C)O)[C@@H](O)[C@H]1O | inactive
34 | CC1CCCC(C)N1NC(=O)c1ccc(Cl)c(S(N)(=O)=O)c1 (stereo not given) | inactive
35 | c1ccc(-c2ccc(C(c3ccccc3)n3ccnc3)cc2)cc1 (stereo not given) | inactive
36 | CC1(C)S[C@@H]2[C@H](NC(=O)[C@@H](NC(=O)N3CCNC3=O)c3ccccc3)C(=O)N2[C@H]1C(=O)O | inactive
37 | CC(C)(Oc1ccc(C2CCCc3ccccc32)cc1)C(=O)O (stereo not given) | inactive
38 | N=C(N)c1ccc(/C=C/c2ccc(C(=N)N)cc2O)cc1 | inactive
39 | CC(C)Cc1ccc([C@H](C)C(=O)O)cc1 | inactive
40 | Cc1c(O)c(=O)ccn1C | inactive
